Experimental data: PubChem BioAssay (NCATS)
Values joined by “and” are separate entries in the source; they are usually repeats but may differ in a detail not shown here. Equal entries are not always repeated. Records with an inconclusive call do not appear. A number with no mark means an inactive call. Active and inactive are the calls of the source. The call rests on the fitted dose curve; in most records, active means well fitted inhibition curve with a large enough effect; inconclusive means small, poorly fitted or top-dose-only effect; inactive means flat fitted curve, though single readings scatter.

These molecules were tested on KB-3-1 (assay: Cytotoxic Profiling of Annotated Libraries Using Quantitative High-Throughput Screening (AID 1296008; further: nearly all actives have a fitted effect of over 60% in size)). Details: Five cell lines viability, CellTiter-Glo ATP luminescence, 48-72 h; max response: hits give low values.
Text: Cell-based phenotypic screening is a commonly used approach to discover biological pathways, novel drug targets, chemical probes and high-quality hit-to-lead molecules. Many hits identified from high-throughput screening campaign are ruled out through a series of follow-up potency, selectivity/specificity, and cytotoxicity assays. Prioritization of molecules with little or no cytotoxicity for a more in-depth downstream evaluation influence the future direction of projects, so cytotoxicity profiling of the screening libraries at early stage is essential for increasing the likelihood of candidate success. […] For the annotated library, we also examined the primary targets and mechanistic pathways regularly associated with cell death. To our knowledge, this is the first study to use high-throughput screening to profile large libraries for cytotoxicity assessment in both normal and cancer cell lines. In summary, the results generated here constitutes a valuable resource for the scientific community and provides insight on identifying cytotoxic compounds with particular mechanisms of action, and prioritizing compounds with suitable cytotoxicity profile for further evaluation.
A pintool (Kalypsys) was used to transfer 23 nL of compound solution to the 1536-well assay plates. After 48 or 72 hr incubation at 37 degree Celsius, 5% CO2 and 95% humidity, 2.5 uL of CellTiter-Glo (Promega) was dispensed into each well using a dispenser (Aspect Automation, St. Paul, MN) with solenoid valves (Lee Valves, Westbrook CT). Plates were left at room temperature for 10 min before imaging the ATP-coupled luminescence using a ViewLux microplate imager (PerkinElmer, Waltham, MA).
On the % scale 0 is the no-effect control and ±100 the full control effect; potency means the concentration at half of the fitted maximal effect.

Q: With CCCCCCCCOC(=O)c1ccccc1C(=O)OCCCCCCCC as the molecule, how does the max response read?
A: Its max response is -10%.

Q: How did the max response turn out when [S]=[Sb](=[S])[S][Sb](=[S])=[S] was run?
A: Its max response is 2.26%.

Q: How did the max response turn out when [O]=[Cr](=[O])([OH])[O][Cr](=[O])(=[O])[OH] was run?
A: Its max response is -23.8% and 6.69%.

Q: For COc1cc(CCNCc2ccccc2O)c(OC)cc1C#N, which outcome is on record?
A: Its outcome is “inactive”.

Q: Which max response does the source give for CCNC(C)Cc1cccc(C(F)(F)F)c1 (stereo not given) here?
A: Its max response is 20.4%.

Q: How did the max response turn out when OC1(c2ccc(Cl)cc2)c2ccccc2C2=NCCN21 (stereo not given) was run?
A: The max response was 7.32%.

Q: With COC1CC(O[C@H]2CC[C@]3(C=O)C4CC[C@]5(C)[C@@H](C6=CC(=O)OC6)CC[C@]5(O)[C@@H]4CC[C@]3(O)C2)OC(C)C1O[C@@H]1O[C@H](CO)[C@@H](O)[C@H](O)[C@H]1O (stereo not given in full) as the molecule, how does the Potency read?
A: Its Potency is 273 nM (active).

Q: With CN(C)[C@@H]1C(=O)C(C(N)=O)=C(O)[C@@]2(O)C(=O)C3=C(O)c4c(O)ccc(Cl)c4[C@@](C)(O)[C@H]3C[C@@H]12 as the molecule, how does the max response read?
A: The max response was 2.99%.

Q: How did the max response turn out when Cc1ccccc1-n1c(C)nc2ccccc2c1=O was run?
A: Its max response is -2.74% and -4.4%.

Q: Which max response does the source give for CC(N)Cc1ccc(O)cc1 (stereo not given) here?
A: The max response was -5.37%.

Q: How did the outcome turn out when COC1=CC(=O)O[C@@H](CCc2ccccc2)C1 was run?
A: Its outcome is “inactive”.

Q: Which max response does the source give for CCCCCCCCCC(=O)O[C@H]1CC[C@H]2[C@@H]3CCC4=CC(=O)CC[C@]4(C)[C@H]3CC[C@]12C here?
A: Its max response is 0.58%.

Q: O=C(NC(=O)c1c(F)cccc1F)Nc1ccc(Cl)c(Oc2ncc(C(F)(F)F)cc2Cl)c1 was tested. Which max response did it give?
A: The max response was -5.7%.

Q: How did the max response turn out when Cc1ccccc1-n1c(CF)nc2ccc(N)cc2c1=O was run?
A: Its max response is -0.0685%.

Q: How did the max response turn out when CCOC(=O)/C=C(C)/C=C/C[C@@H](C)CCCC(C)C was run?
A: Its max response is 3.85%.

Q: Which outcome does the source give for COC1=CC(=O)O[C@@H](/C=C/c2ccccc2)C1 here?
A: The outcome was “inactive”.

Q: How did the max response turn out when COc1ccccc1CN[C@H]1C2CCN(CC2)[C@H]1C(c1ccccc1)c1ccccc1 was run?
A: Its max response is -8.54%.

Q: CCCC(=O)OC(C(Cl)(Cl)Cl)P(=O)(OC)OC (stereo not given) was tested. Which max response did it give?
A: The max response was -2.33%.

Q: With C[C@]12CC[C@H]3[C@@H]([C@H](O)CC4=CC(=O)CC[C@@]43C)[C@@H]1CC[C@@H]2O as the molecule, how does the max response read?
A: Its max response is 5.15%.

Q: With CC1=C2C[C@H]3[C@@H](CC=C4C[C@@H](O)CC[C@@]43C)[C@@H]2CC[C@]12O[C@@H]1C[C@H](C)CN[C@H]1[C@H]2C as the molecule, how does the max response read?
A: The max response was 1.29%.

Q: For Clc1ccc(N2C[C@H]3CC[C@@H](C2)N3)nn1, which max response is on record?
A: The max response was 2.38%.

Q: Cc1c(Cl)cccc1S(=O)(=O)Nc1nc(CC(=O)N2CCN(C)CC2)cs1 was tested. Which outcome did it give?
A: Its outcome is “inactive”.

Q: With ClC1C(Cl)C(Cl)C(Cl)C(Cl)C1Cl (stereo not given) as the molecule, how does the max response read?
A: Its max response is 2.37%.

Q: Which max response does the source give for C=CCN=C=S here?
A: The max response was -2.35%.

Q: Which max response does the source give for Clc1ccc(OCC2=NCCN2)cc1Cl here?
A: Its max response is 6.44%.

Q: COC(=O)[C@@]12C(=O)C(C)C(=O)[C@]1(C)C(C)=C[C@H]1[C@]3(C=O)CC[C@H](OC(C)=O)C(C)(C)[C@H]3CC[C@@]12C (stereo not given in full) was tested. Which max response did it give?
A: The max response was 6.62%.

Q: With O=C(C[C@@H]1NCCC[C@H]1O)Cn1cnc2cc(Br)c(Cl)cc2c1=O as the molecule, how does the max response read?
A: Its max response is -0.356%.

Q: For CCCCCCn1c(=O)c(C(=O)Nc2ccc(C(=O)OCCC)cc2)c(O)c2ccccc21, which outcome is on record?
A: The outcome was “inactive”.

Q: How did the max response turn out when O=[N+]([O-])C(Br)(CO)CO was run?
A: The max response was 1.16%.

Q: Which max response does the source give for O=C(CS(=O)C(c1ccccc1)c1ccccc1)NO (stereo not given) here?
A: The max response was -1.93%.

Q: How did the max response turn out when N#CC1(N2CCCCC2)CCCCC1 was run?
A: The max response was 9.38%.

Q: With Cn1ncnc1COc1nn2c(-c3c(F)cccc3F)nnc2cc1C1CCC1 as the molecule, how does the outcome read?
A: The outcome was “inactive”.

Q: Which max response does the source give for O=C(NCNC(=O)NC1C(=O)NC(=O)N1CO)NC1C(=O)NC(=O)N1CO (stereo not given) here?
A: Its max response is 2.87%.

Q: With COC1CC(O[C@H]2CC[C@@]3(C)C(=CCC4C3C(O)[C@@H](O)[C@]3(C)[C@@H](C(C)=O)CC[C@]43O)C2)OC(C)C1OC1CC(OC)C(OC2OC(C)C(O)C(O)C2O)C(C)O1 (stereo not given in full) as the molecule, how does the outcome read?
A: The outcome was “inactive”.

Q: How did the max response turn out when CCC/C=C/C=C/C(=O)O[C@H]1/C(=C/C(=O)OC)C[C@H]2C[C@H]([C@@H](C)O)OC(=O)C[C@H](O)C[C@@H]3C[C@H](OC(C)=O)C(C)(C)[C@](O)(C[C@@H]4C/C(=C/C(=O)OC)C[C@H](/C=C/C(C)(C)[C@]1(O)O2)O4)O3 was run?
A: The max response was 0.184%.

Q: Which max response does the source give for CC(C)(O)[C@H]1O[C@H]2CC[C@@]3(C)[C@@](O)(CC[C@H]4Cc5c([nH]c6ccccc56)[C@@]43C)C2=CC1=O here?
A: The max response was 9.13%.

Q: CCC(=O)O[C@]1(c2ccccc2)CCN(C)C[C@H]1C was tested. Which max response did it give?
A: Its max response is -2.12%.

Q: CC(=O)Oc1ccc2c3c1O[C@H]1[C@@H](OC(C)=O)C=C[C@H]4[C@@H](C2)N(C)CC[C@@]341 was tested. Which max response did it give?
A: The max response was -5% and 2.33%.

Q: Which max response does the source give for C[C@H]1CC[C@]2(NC1)O[C@H]1C[C@H]3[C@@H]4CC[C@H]5C[C@@H](O)CC[C@]5(C)[C@H]4CC[C@]3(C)[C@H]1[C@@H]2C here?
A: The max response was -2.2%.

Q: How did the max response turn out when CNC1(c2ccccc2Cl)CCCCC1=O (stereo not given) was run?
A: The max response was 3.79% and -7.59%.
